From PubChem BioAssay AID1159580 (chemical genetic matrix, 2015)
About 2,000 (36%) of roughly 5,500 compounds were called active. Another 18% or so got no clear call; they are omitted. Rule as the data show it: active = normalized growth mostly below about 0.91 (no sharp cut-off); inconclusive = no clear call, values can overlap the other calls; inactive = mostly above about 0.92. The list shows a part of the results.

Experiment: chemical genetic growth profiling, strain panel (AID 1159580);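 also: tested at 20 µM; growth read once vehicle control cultures reached saturation at 30 °C; 1 = growth at the plate median or of vehicle wells; lower values mean less growth of the strain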
Settings: S. cerevisiae deletion strains, growth OD

Measured: normalized growth

O=C(/C=C/c1ccccc1)c1ccc(O)cc1O
active: locus YAL021C, strain ccr4, hits give low values 0.0748 | locus YAL026C, strain drs2, hits give low values 0.0615 | locus YAL030W, strain snc1, hits give low values 0.0587 | locus YBL061C, strain skt5, hits give low values 0.066 | locus YBR009C, strain hhf1, hits give low values 0.0651 | locus YBR023C, strain chs3, hits give low values 0.0637 | locus YBR171W, strain sec66, hits give low values 0.0801 | locus YBR231C, strain swc5, hits give low values 0.062 | locus YBR279W, strain paf1, hits give low values 0.0608 | locus YCL011C, strain gbp2, hits give low values 0.0582 | locus YCL016C, strain dcc1, hits give low values 0.0631 | locus YCL061C, strain MRC1, hits give low values 0.0667 | locus YCL069W, strain vba3, hits give low values 0.0608 | locus YCR088W, strain abp1, hits give low values 0.0623 | locus YDL005C, strain med2, hits give low values 0.0755 | locus YDL040C, strain nat1, hits give low values 0.0609 | locus YDR001C, strain nth1, hits give low values 0.0596 | locus YDR069C, strain doa4, hits give low values 0.0834 | locus YDR137W, strain rgp1, hits give low values 0.0879 | locus YDR159W, strain sac3, hits give low values 0.0941 | locus YDR195W, strain ref2 0.114 | locus YDR297W, strain sur2, hits give low values 0.0595 | locus YDR334W, strain swr1, hits give low values 0.0664 | locus YDR335W, strain msn5, hits give low values 0.0605 | locus YDR392W, strain spt3, hits give low values 0.0975 | locus YEL003W, strain gim4, hits give low values 0.0559 | locus YEL037C, strain rad23, hits give low values 0.059 | locus YEL061C, strain CIN8 (second series), hits give low values 0.0607 | locus YER015W, strain faa2, hits give low values 0.0634 | locus YER016W, strain bim1, hits give low values 0.0613 | locus YER111C, strain swi4, hits give low values 0.0739 | locus YER155C, strain BEM2 (second series), hits give low values 0.0936 | locus YFR010W, strain ubp6, hits give low values 0.0802 | locus YGL167C, strain pmr1, hits give low values 0.0759 | locus YGL173C, strain kem1, hits give low values 0.0714 | locus YGL227W, strain vid30, hits give low values 0.0642 | locus YGL240W, strain doc1, hits give low values 0.0905 | locus YGL253W, strain hxk2, hits give low values 0.054 | locus YHR013C, strain ard1, hits give low values 0.122 | locus YHR027C, strain rpn1, hits give low values 0.0687 | locus YHR030C, strain SLT2, hits give low values 0.101 | locus YHR079C, strain IRE1, hits give low values 0.113 | locus YHR142W, strain chs7, hits give low values 0.0687 | locus YJL092W, strain hpr5, hits give low values 0.0609 | locus YJL095W, strain BCK1 (second series), hits give low values 0.0568 | locus YJL095W, strain BCK1, hits give low values 0.131 | locus YJL115W, strain asf1, hits give low values 0.0751 | locus YJL129C, strain trk1, hits give low values 0.0857 | locus YJL154C, strain vps35, hits give low values 0.0627 | locus YJL164C, strain tpk1, hits give low values 0.0619 | locus YJL166W, strain qcr8, hits give low values 0.0694 | locus YJL187C, strain SWE1, hits give low values 0.0592 | locus YJR066W, strain TOR1, hits give low values 0.000815 | locus YKL160W, strain elf1, hits give low values 0.0634 | locus YKR026C, strain gcn3, hits give low values 0.0638 | locus YKR091W, strain srl3, hits give low values 0.0604 | locus YLL001W, strain dnm1, hits give low values 0.059 | locus YLL026W, hits give low values 0.0586 | locus YLL041C, strain sdh2, hits give low values 0.063 | locus YLR027C, strain aat2, hits give low values 0.0578 | locus YLR113W, strain HOG1, hits give low values 0.216 | locus YLR221C, strain rsa3, hits give low values 0.0573 | locus YLR258W, strain gsy2, hits give low values 0.0645 | locus YLR262C, strain YPT6 (second series), hits give low values 0.0856 | locus YLR320W, strain mms22, hits give low values 0.0956 | locus YLR342W, strain FKS1, hits give low values 0.064 | locus YLR357W, strain rsc2, hits give low values 0.137 | locus YLR370C, strain arc18, hits give low values 0.0633 | locus YLR384C, strain iki3, hits give low values 0.0625 | locus YML120C, strain ndi1, hits give low values 0.0602 | locus YMR058W, strain fet3, hits give low values 0.0605 | locus YMR125W, strain sto1, hits give low values 0.0837 | locus YMR129W, hits give low values 0.061 | locus YMR205C, strain PFK2, hits give low values 0.0908 | locus YMR231W, strain pep5, hits give low values 0.0723 | locus YNL071W, strain lat1, hits give low values 0.0616 | locus YNL183C, strain NPR1, hits give low values 0.000882 | locus YNL209W, strain ssb2, hits give low values 0.0674 | locus YNL248C, strain rpa49, hits give low values 0.0717 | locus YNL322C, strain KRE1 (second series), hits give low values 0.0685 | locus YNR049C, strain mso1, hits give low values 0.0592 | locus YOR001W, strain rrp6, hits give low values 0.0669 | locus YOR070C, strain gyp1, hits give low values 0.0587 | locus YOR080W, strain dia2, hits give low values 0.0676 | locus YOR083W, strain WHI5, hits give low values 0.0633 | locus YOR106W, strain vam3, hits give low values 0.0654 | locus YOR231W, strain MKK1, hits give low values 0.108 | locus YOR265W, strain rbl2, hits give low values 0.0582 | locus YOR270C, strain vph1, hits give low values 0.0904 | locus YOR290C, strain snf2, hits give low values 0.0728 | locus YPL051W, strain arl3, hits give low values 0.0614 | locus YPL078C, strain atp4, hits give low values 0.0665 | locus YPL106C, strain sse1, hits give low values 0.102 | locus YPL240C, strain hsp82, hits give low values 0.058 | locus YPL256C, strain CLN2, hits give low values 0.118
